Rows were chosen to be rich in hits. Some 6% of all compounds tested hit in one or more screens of this group.
D1 antagonist = antagonists of human D1 dopamine receptor; P21728; HEK293 TREx D1 cells, calcium flux, dopamine EC80; hits give low values; activity change, negative = inhibition, % at 10 µM; 360,000 compounds, 3.2% hits; in the data active means activity change below about -30%
Target sequence (P21728 whole entry, looked up): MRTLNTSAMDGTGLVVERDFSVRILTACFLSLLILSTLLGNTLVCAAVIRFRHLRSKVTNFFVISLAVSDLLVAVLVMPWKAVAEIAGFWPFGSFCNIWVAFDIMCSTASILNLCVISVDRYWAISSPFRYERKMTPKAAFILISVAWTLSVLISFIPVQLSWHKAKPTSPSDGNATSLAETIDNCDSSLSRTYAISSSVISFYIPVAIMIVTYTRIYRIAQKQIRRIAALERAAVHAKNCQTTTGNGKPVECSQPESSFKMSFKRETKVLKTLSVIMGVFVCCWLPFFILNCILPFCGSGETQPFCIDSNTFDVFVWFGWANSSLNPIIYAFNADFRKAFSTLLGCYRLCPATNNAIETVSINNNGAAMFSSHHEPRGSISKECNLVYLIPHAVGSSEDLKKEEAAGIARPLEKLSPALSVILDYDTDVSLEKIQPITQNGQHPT
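Compound effects on dopamine-evoked calcium signalling were measured in tetracycline-induced HEK293 Trex D1 cells. Dopamine at EC80 followed a 180 s compound pre-read, and fluorescence was tracked kinetically for 180 s more.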
Chronic BCR inh = chronic active BCR signaling inhibition. 340,000 compounds, 0.05% hits. Potency, µM (series often up to 46.1 µM), hits mostly inhibitors. ABC-DLBCL IkBa-CBG/CBR reporter, luminescence ratio, 4 h; active means well fitted inhibition curve with a large enough effect in the signal ratio, with a control signal flat, not every such curve was filed as active; inconclusive means small, poorly fitted or top-dose-only effect, or effect the other way, or a change in a side signal; the % refers to the signal ratio
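Compounds up to 46 uM were incubated four hours with TMD8 cells whose green CBG68 luciferase is fused to IkappaBalpha; red CBR luminescence normalised the signal, and concentration-effect curves were fitted to fusion, red and ratio data.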
D1 potentiator = enhances dopamine response at the human D1 receptor | P21728 | HEK293 TREx D1 cells, calcium flux, dopamine EC20 potentiation | potentiation, % at 10 µM | 360,000 compounds, 0.036% hits | AID 504651; in the data active means potentiation above about 30%
DRD3 antagonist = blocks the human D3 dopamine receptor. AID 652054. D3R cells, DiscoveRx beta-arrestin luminescence, antagonist mode; hits give low values. max response, negative = inhibition, %. 360,000 compounds, 2.5% hits; in the data active means max response below about -50%; inconclusive means no clear call, values can overlap the other calls
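Cells expressing the human receptor were seeded at 1500 cells/well, incubated overnight at 37 degrees C in 5% CO2, then exposed to library compounds with dopamine controls for 90 minutes at 37 degrees C before luminescent detection.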
D3 ag = activates the human D3 dopamine receptor | P35462 | D3R DiscoveRx beta-arrestin cells, luminescence, 90 min | max activation, % | 410,000 compounds, 0.58% hits | AID 652048; in the data active means max activation above about 30%
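Cells at 1500/well, incubated overnight, then treated with pinned compounds (dopamine as control) for 90 min at 37 degrees C. DiscoveRx reagent added for 30 - 60 minutes at room temperature; luminescence read.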
D1 agonist = activates the human D1 dopamine receptor | P21728 | HEK293 T-REx D1 cells, calcium flux, agonist mode | activation, % at 2 µM | 360,000 compounds, 1% hits | AID 504660; in the data active means activation above about 30%
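Agonism was scored from calcium flux recorded over 180 s (1 read/s) after pintool compound addition, following a 10-cycle baseline. Cells were inducible force-coupled HEK293 TREx D1, plated overnight at 30 C and loaded with no-wash calcium dye.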
Of the large screens only hits and unclear results are named; the others gave an inactive call.

Cc1ccc(NC(=O)CSc2ncc3c(n2)-c2ccccc2N(Cc2cccc(F)c2)S3(=O)=O)cc1F	none (no result: Chronic BCR inh, DRD3 antagonist)
S=C(NCc1ccncc1)Nc1ccc(Cl)c(Cl)c1	D1 antagonist -36
OC(COc1ccc(Cl)c2ccccc12)CN1CCN(c2ccccn2)CC1 (centres undefined)	Chronic BCR inh inconclusive, D3 ag 72.3
c1ccc(C(c2ccccc2)c2noc(CN3CCC(c4ccncc4)CC3)n2)cc1	D3 ag 52
COc1cccc(-n2cc(C(=O)Nc3cc(C)c(Cl)cc3OC)c3ccccc3c2=O)c1	none (no result: Chronic BCR inh, DRD3 antagonist)
CCc1ccc(NC(=O)Nc2cccc(OC)c2)cc1	D1 antagonist -31, Chronic BCR inh inconclusive
OC(COCc1cccs1)CN1CCN(c2ccccc2Cl)CC1 (centres undefined)	Chronic BCR inh inconclusive, DRD3 antagonist -69.2
O=C(C[C@H]1CC[C@@H]2[C@H](COC[C@H](O)CN2Cc2cccc(F)c2)O1)NCc1cccc(F)c1	none (no result: D1 antagonist, Chronic BCR inh, D1 potentiator, D1 agonist)
C#CCOCCOCCOCCNc1nc(N2CCN(C(=O)CCCCCCCCCCNC(=O)[C@H](CCCCN)n3cc(CCCC(=O)O)nn3)CC2)nc(N2CCN(C(=O)CCCCCCCCCCNC(=O)[C@@H]([C@H](C)O)n3cc(C)nn3)CC2)n1	D1 agonist 44
CN(C)S(=O)(=O)N1CCC(n2nccc2NC(=O)CCCc2ccccc2)CC1	none
CC1(C(=O)Nc2ccc3c(c2)OCCO3)CN(S(C)(=O)=O)CC(=O)N1CCCN1CCOCC1 (centres undefined)	none (no result: D1 antagonist, Chronic BCR inh, D1 potentiator, D1 agonist)
COC(=O)c1ccc(C23CC4(C2)[C@H](CN(Cc2ccc(C(F)(F)F)cc2)[C@@H]4c2ccccc2)C3c2ccc(C(F)(F)F)cc2)cc1 (some centres undefined)	Chronic BCR inh inconclusive (no result: DRD3 antagonist, D3 ag)
O=[N+]([O-])c1ccccc1/C=C/CN1CCCCC1CO (centres undefined)	D1 antagonist -34
CCOC(=O)C1=C(CSc2nc3ccccc3s2)NC(=O)NC1c1cc(C)ccc1C (centres undefined)	D3 ag 31
CC(C(=O)NCC1CCCCC1)N1CCc2ccccc2C1 (centres undefined)	DRD3 antagonist -77
COc1ccc(C(C(=O)NCc2ccccc2)N(C(=O)Cn2nnc3ccccc32)c2ccc(OC)cc2)cc1 (centres undefined)	none (no result: Chronic BCR inh, DRD3 antagonist)
Cc1ccc(NC(=O)CSc2nc(-c3ccco3)nc3cc(=O)[nH]n23)cc1	none (no result: Chronic BCR inh, DRD3 antagonist)
CC1=C(C(=O)N(C(C)C)C(C)C)CC(CC(=O)NCc2cccs2)C(=O)N1CCCN1CCCC1=O (centres undefined)	none (no result: D1 antagonist, Chronic BCR inh, D1 potentiator, D1 agonist)
N=c1c2c(-c3ccccc3)c(-c3ccccc3)n(Cc3ccco3)c2ncn1Cc1ccco1	Chronic BCR inh inconclusive, DRD3 antagonist inconclusive, D1 agonist 38
Cn1c(SCc2ccc(Br)cc2)nnc1-c1cccs1	Chronic BCR inh inconclusive
CCOC(=O)Cc1csc(NC(=O)Nc2ccc(OC(F)(F)F)cc2)n1	D1 antagonist -36.0, Chronic BCR inh inconclusive
CC1=C(C(=O)Nc2ccccc2)C(c2ccccn2)n2nc(SCc3ccccc3)nc2N1 (centres undefined)	none (no result: Chronic BCR inh, DRD3 antagonist)
COc1ccc(/C=C/C(=O)N2CCCc3ccccc32)cc1	D1 antagonist -32, Chronic BCR inh inconclusive
Cn1c(SCc2ccc(C(F)(F)F)cc2)nc2c([nH]c3ccccc32)c1=O	none (no result: Chronic BCR inh, DRD3 antagonist)
CCOC(=O)c1c(CN2CCN(C)CC2)n(-c2ccccc2)c2cc(Br)c(O)cc12	DRD3 antagonist -64.0
CC(=O)Nc1ccc(S(=O)(=O)Oc2ccc(N3C(=O)C4CCCCC4C3=O)cc2)cc1 (centres undefined)	D1 antagonist -52, D1 agonist 38
O=C(Oc1ccc(OC(=O)C2CCC2)cc1)C1CCC1	D1 antagonist -36
CC(C(=O)NCc1cccc(Br)c1)n1ncn2cccc2c1=O (centres undefined)	none (no result: Chronic BCR inh, DRD3 antagonist)
CCCNC(=O)C1(C)CCN(CCC(=O)c2ccc(Br)cc2)C1 (centres undefined)	none (no result: D1 antagonist, Chronic BCR inh, D1 potentiator, D1 agonist)
O=S(=O)(NCCC1CC1(Cl)Cl)c1ccc(Cl)cc1 (centres undefined)	D1 antagonist -38
O=C(CCCC(=O)Nc1cccnc1)Nc1cccnc1	Chronic BCR inh inconclusive
O=c1cc2nc(-c3ccccc3)nc(SCc3cccc(Br)c3)n2[nH]1	none (no result: Chronic BCR inh, DRD3 antagonist)
CC1(C)C(=O)N(CCN2CCC(C(=O)c3ccc(F)cc3)CC2)c2ccccc21	D1 antagonist -62, DRD3 antagonist -84
COc1ccc(CCN2CC(C(=O)OCC(=O)NC(Cc3ccccc3)C(C)=O)CC2=O)cc1OC (centres undefined)	none (no result: D1 antagonist, Chronic BCR inh, D1 potentiator, D1 agonist)
Cc1cn2c(=O)cc(COC(=O)c3cccc(NC(=O)c4ccccc4C)c3)nc2s1	D1 antagonist -59 (no result: Chronic BCR inh, DRD3 antagonist)
CCOC(=O)c1c(C)n(CCNC(C)=O)c2ccc(OC)cc12	none
Cc1cccnc1NC(=O)c1ccc([N+](=O)[O-])o1	none

From PubChem BioAssay
